# Data as given in the supplement of paper PMC8728848.
# The full list was thinned out, with the strongest signals kept by preference.
# What was measured:
# Experiment in all cases: glycan array binding signal (z-score within array); higher = stronger binding
# Conditions in all cases: glycan notation: IUPAC condensed, linker removed
# [1] = target: Gal(b1-4)GlcNAc(b1-3)Gal(b1-4)GlcNAc(b1-3)[Gal(b1-4)GlcNAc(b1-3)Gal(b1-4)GlcNAc(b1-6)]GalNAc
# Outline: (§1)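 The binding signal is a Z-score computed within each array and averaged over linkers. Arrays of the same protein sequence at different concentrations or buffers were also averaged together. Data originate from 3228 arrays in the Consortium for Functional Glycomics database, kept only where the protein sequence was available.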
# [2] = target: Gal(b1-4)GlcNAc(b1-3)GalNAc
# Outline: as §1
# Gal3S(b1-4)Glc6S = target: Gal3S(b1-4)Glc6S
# Outline: as §1
# [3] = target: Gal3S(b1-4)[Fuc(a1-3)]Glc
# Outline: as §1
# Gal4S(b1-4)GlcNAc = target: Gal4S(b1-4)GlcNAc
# Outline: as §1
# Gal6S(b1-4)GlcNAc = target: Gal6S(b1-4)GlcNAc
# Outline: as §1
# [4] = target: GalNAc(b1-3)Gal(a1-6)Gal(b1-4)Glc
# Outline: as §1
# GalNAc(b1-4)GlcNAc6S = target: GalNAc(b1-4)GlcNAc6S
# Outline: as §1
# GalNAc6S(b1-4)GlcNAc = target: GalNAc6S(b1-4)GlcNAc
# Outline: as §1
# Glc(a1-4)Glc = target: Glc(a1-4)Glc
# Outline: as §1
# Glc(b1-4)Glc = target: Glc(b1-4)Glc
# Outline: as §1
# [5] = target: GlcNAc(b1-3)Gal(b1-4)GlcNAc(b1-3)Gal(b1-4)GlcNAc(b1-3)Gal(b1-4)GlcNAc(b1-2)Man(a1-3)[GlcNAc(b1-3)Gal(b1-4)GlcNAc(b1-3)Gal(b1-4)GlcNAc(b1-3)Gal(b1-4)GlcNAc(b1-2)Man(a1-6)]Man(b1-4)GlcNAc(b1-4)[Fuc(a1-6)]GlcNAc
# Outline: as §1
# GlcNAc(b1-4)GlcNAc = target: GlcNAc(b1-4)GlcNAc
# Outline: as §1
# Kdn(a2-3)Gal(b1-3)GlcNAc = target: Kdn(a2-3)Gal(b1-3)GlcNAc
# Outline: as §1
# [6] = target: Man(a1-2)Man(a1-3)[Man(a1-2)Man(a1-6)]Man(a1-6)[Man(a1-2)Man(a1-2)Man(a1-3)]Man(b1-4)GlcNAc(b1-4)GlcNAc
# Outline: as §1
# [7] = target: Man(a1-3)[Man(a1-6)]Man(b1-4)GlcNAc(b1-4)[Fuc(a1-6)]GlcNAc
# Outline: as §1
# [8] = target: Neu5Ac(a2-3)Gal(b1-3)]Neu5Ac(a2-3)Gal(b1-4)]GlcNAc
# Outline: as §1
# [9] = target: Neu5Ac(a2-3)Gal(b1-4)GlcNAc(b1-3)Gal(b1-4)GlcNAc(b1-3)Gal(b1-4)GlcNAc(b1-2)Man(a1-3)[Neu5Ac(a2-3)Gal(b1-4)GlcNAc(b1-3)Gal(b1-4)GlcNAc(b1-3)Gal(b1-4)GlcNAc(b1-2)Man(a1-6)]GalNAc
# Outline: as §1
# [10] = target: Neu5Ac(a2-3)Gal(b1-4)GlcNAc(b1-3)GalNAc
# Outline: as §1
# [11] = target: Neu5Ac(a2-3)Gal(b1-4)[Fuc(a1-3)]GlcNAc(b1-3)GalNAc
# Outline: as §1
# [12] = target: Neu5Ac(a2-6)Gal(b1-3)GlcNAc(b1-3)[Gal(b1-4)GlcNAc(b1-6)]Gal(b1-4)Glc
# Outline: as §1
# [13] = target: Neu5Ac(a2-6)Gal(b1-4)GlcNAc(b1-2)Man(a1-3)[GlcNAc(b1-2)Man(b1-4)GlcNAc(b1-2)Man(a1-6)]Man(b1-4)GlcNAc(b1-4)GlcNAc
# Outline: as §1
# [14] = target: Neu5Ac(a2-6)Gal(b1-4)GlcNAc(b1-2)Man(a1-3)[GlcNAc(b1-4)][Neu5Ac(a2-6)Gal(b1-4)GlcNAc(b1-2)Man(a1-6)]Man(b1-4)GlcNAc(b1-4)GlcNAc
# Outline: as §1
# [15] = target: Neu5Ac(a2-6)Gal(b1-4)GlcNAc(b1-6)[Gal(b1-3)]GalNAc
# Outline: as §1
# [16] = target: Neu5Ac(a2-6)GalNAc(b1-4)GlcNAc6S
# Outline: as §1
# [17] = target: Neu5Ac(a2-8)Neu5Ac(a2-3)Gal(b1-4)GlcNAc
# Outline: as §1
# [18] = target: Neu5Ac(a2-8)Neu5Gc(a2-3)Gal(b1-4)GlcNAc
# Outline: as §1
binder,measurement,setting,value
"LlpA1 (Pseudomonas fluorescens), Q4KHC3 (protein) MGSSHHHHHHSSGLVPRGSHMAWIRYDFTDNGSSVLPARYYMAPNQYLQSPNKRFKLLFQADGNLALYDGAQLAWVADQNTPFTNVSKGNKKDPMMVFMNYGFVLDDPLRGRIWSTTPSDPTMGSREDASLRAFTQVQDDGNIVTVDTIPHWYAPNGRVFTPAVGAAMIIGGTTELVPGQFYSAGEHSLVFQGDGNLVVYGPNSSVIWATYTQNKGGVRCVMQEDGNLVIYAANNGVVWQSGTGGHPGATIRLQANGSFTIVTERPVWARFGYTPTIKPPRVFYPDHKWKTGSYTWNNVF",glycan array binding signal (z-score),[1],2.36
same,glycan array binding signal (z-score),[2],-0.927
same,glycan array binding signal (z-score),Gal3S(b1-4)Glc6S,-0.494
same,glycan array binding signal (z-score),[3],-0.518
same,glycan array binding signal (z-score),Gal4S(b1-4)GlcNAc,0.315
same,glycan array binding signal (z-score),Gal6S(b1-4)GlcNAc,0.079
same,glycan array binding signal (z-score),[4],0.158
same,glycan array binding signal (z-score),GalNAc(b1-4)GlcNAc6S,1.64
same,glycan array binding signal (z-score),GalNAc6S(b1-4)GlcNAc,1.35
same,glycan array binding signal (z-score),Glc(a1-4)Glc,0.211
same,glycan array binding signal (z-score),Glc(b1-4)Glc,-1.02
same,glycan array binding signal (z-score),[5],1.27
same,glycan array binding signal (z-score),GlcNAc(b1-4)GlcNAc,0.141
same,glycan array binding signal (z-score),Kdn(a2-3)Gal(b1-3)GlcNAc,-0.948
same,glycan array binding signal (z-score),[6],0.448
same,glycan array binding signal (z-score),[7],-0.367
same,glycan array binding signal (z-score),[8],0.082
same,glycan array binding signal (z-score),[9],2.75
same,glycan array binding signal (z-score),[10],-0.31
same,glycan array binding signal (z-score),[11],0.206
same,glycan array binding signal (z-score),[12],-0.201
same,glycan array binding signal (z-score),[13],2.45
same,glycan array binding signal (z-score),[14],-0.209
same,glycan array binding signal (z-score),[15],0.228
same,glycan array binding signal (z-score),[16],-0.028
same,glycan array binding signal (z-score),[17],-0.552
same,glycan array binding signal (z-score),[18],8.89
